The values that follow come from PubChem BioAssay (NCATS).

Results filed as inconclusive are left out. Entries that show only a call come without a potency. Active and inactive are the calls of the source. Calls follow the shape of the dose curve; as a rule, active = well fitted curve in the direction sought with a large enough effect; inconclusive = small, poorly fitted or top-dose-only effect, or another doubt; inactive = no such curve, though single readings can be large; an effect the other way counts as inactive or inconclusive.

The nature of the first assay: qHTS for inhibitors of adenylyl cyclases using a fission yeast platform: a pilot screen against the NCATS LOPAC library (AID 1347410). The conditions noted are these: S. pombe CHP2027, fbp1-GFP fluorescence, 18 h, yeast expressing mammalian AC9 and human GNAS; series mostly up to 57.5 µM. Put shortly: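 Fission yeast qHTS: CHP2027 cells (AC9-GNAS-PDE4D2, fbp1-GFP), 5x10^6 cells/mL working density, EMM + His/Lys/Ura; LOPAC at up to 57 µM final; 18 h dark, 30C; GFP by laser cytometry. DPI positive control, DMSO vehicle.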
In general terms: In qHTS, concentration-response curves come from the screen itself.
In the case of `O=C(c1cc(O)c(O)c([N+](=O)[O-])c1)c1ccccc1F`, the result was inactive.

With `CCN(CC)CCCCNc1ncc2cc(-c3c(Cl)cccc3Cl)c(NC(=O)NC(C)(C)C)nc2n1`, the result was inactive. As for `Nc1nc(OCC2CCCCC2)c2[nH]cnc2n1`, the molecule was classed as inactive. The same measure, in the same setting: next, `CC[C@@H](C)[C@H]1O[C@]2(CC[C@H]1C)C[C@@H]1C[C@@H](CC=C(C)[C@@H](O[C@H]3C[C@H](OC)[C@@H](O[C@H]4C[C@H](OC)[C@@H](O)[C@H](C)O4)[C@H](C)O3)[C@@H](C)C=CC=C3CO[C@@H]4[C@H](O)C(C)=C[C@@H](C(=O)O1)[C@]34O)O2`: “inactive”; `O=C(Nc1ccccc1)c1cc([N+](=O)[O-])ccc1Cl`: “inactive”; `CCCCCCCCCCCCCCCCCC(=O)OC(CC(=O)O)C[N+](C)(C)C` (centres undefined): “inactive”.

On to `O=C1NC(=O)/C(=C/c2ccc3nccnc3c2)S1`, for which the call was inactive. For `CC12C(=O)OC(=O)C1(C)C1CCC2O1` (centres undefined), the result was inactive. Regarding `COc1cc(OC)c(/C=C2/C(=O)Nc3ccccc32)c(OC)c1`, the result was inactive. Still for that read-out and setting: then `CN1CCc2cccc3c2C1Cc1ccc(O)c(O)c1-3` (centres undefined), with “inactive”; and `COC1=C(OC)C(=O)c2ccccc2C1=O`, with “inactive”. For `NS(=O)(=O)C#Cc1ccccc1`, the molecule was classed as inactive. In the case of `O=C1NC(=O)/C(=C/c2ccc(-c3ccc(F)cc3O)o2)S1`, the result was inactive. As for `C#C[C@]1(O)CC[C@H]2[C@@H]3CCC4=Cc5oncc5CC4(C)[C@H]3CCC21C` (some centres undefined), the result was inactive. In the case of `COc1ccc(/C=C/c2nc(NCCCN(C)C)c3ccccc3n2)cc1`, the outcome was inactive. Take `O=S(=O)(c1cccc2c(I)cccc12)N1CCCNCC1`: the call was inactive. On the same count and under the same terms, then `COc1ccc(/C=C/C(=O)Nc2ccccc2C(=O)O)cc1OC`, with “inactive”.

A short description of a further assay: qHTS to identify inhibitors of the type 1 interferon - major histocompatibility complex class I in skeletal muscle: primary screen against the NCATS Mechanism Interrogation Plate v5.0 (MIPE) Libary (AID 1347411). Also: nearly all actives have a fitted effect of over 65% in size. Also: potency is read from the fitted curve at half-maximal effect. The note with it: iHSKM cells + IFN-b, HiBiT-tagged MHC-I luminescence, 24 h; series mostly up to 45.8 µM. The method in brief:
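IFN-beta-driven (4 ng/ml) HLA-B-HiBit expression in CRISPR-tagged C25cl48 myoblasts; compounds 11-pt, 1:3, max 46 uM, 24 hr exposure; lytic NanoLuc complementation luminescence.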
As for `N#C/C(=C\c1ccc(O)c(O)c1)C(=O)NCc1ccccc1`, the Potency entry is “inactive”. For the molecule `CCOC(=O)N1CCN(/[N+]([O-])=N/Oc2ccc([N+](=O)[O-])cc2[N+](=O)[O-])CC1`, the Potency was 20.8 µM (active).

As to `CC1(C)[C@@H](O)CC[C@]2(C)[C@H]3C(=O)C=C4[C@@H]5C[C@@](C)(C(=O)O)CC[C@]5(C)CC[C@@]4(C)[C@]3(C)CC[C@@H]12`, the Potency result was “inactive”. As to `CC[C@H]1OC(=O)[C@H](C)[C@@H](O[C@H]2C[C@@](C)(OC)[C@@H](O)[C@H](C)O2)[C@H](C)[C@@H](O[C@@H]2O[C@H](C)C[C@H](N(C)C)[C@H]2O)[C@](C)(O)C[C@@H](C)C(=O)[C@H](C)[C@@H](O)[C@]1(C)O`, the Potency entry is “inactive”.

Consider `C=CCc1cccc(/C=N/NC(=O)CN2CCN(Cc3ccccc3)CC2)c1O`, for which the Potency entry is “inactive”. In the case of `O=C1NC(=O)/C(=C/c2ccc3nccnc3c2)S1`, the Potency entry was “inactive”. Still for that read-out and setting: then `COc1cc(CNC(=O)CCCC/C=C/C(C)C)ccc1O`, with “inactive”; and `CCNC(=O)[C@H]1O[C@@H](n2cnc3c(N)nc(NCCc4ccc(CCC(=O)O)cc4)nc32)[C@H](O)[C@@H]1O`, with “inactive”; and `O=C1NC(=O)/C(=C/c2ccc(-c3ccc(F)cc3O)o2)S1`, with “inactive”. As to `O=C(O)[C@H](CC(=O)N1C[C@H]2CCCC[C@H]2C1)Cc1ccccc1`, the Potency entry was “inactive”. The same measure, in the same setting: next, `O=S(=O)(c1cccc2c(I)cccc12)N1CCCNCC1`: “inactive”; `COc1ccc(/C=C/C(=O)Nc2ccccc2C(=O)O)cc1OC`: “inactive”.
